The record followed here is PubChem BioAssay AID651917 (Southern Research Specialized Biocontainment Screening …, 2012).

This assay in a line: VEEV TC-83 cytopathic effect inhibitors, confirmation, cell-based, TC-83 strain, set 8 (AID 651917). Background: Protection from cytopathic effect is a common read-out in antiviral testing.

Entries with a potency or affinity are not part of this list. The source made the active and inactive calls. How the calls were made is not given here.

For the molecule `CN(C)c1cccc(-n2c(CN3CCNCC3)nc3ccc([N+](=O)[O-])cc3c2=O)c1`, the molecule was classed as inactive.
To `CCN1CCN(Cc2nc3ccc([N+](=O)[O-])cc3c(=O)n2C)CC1` belongs “inactive”; to `CCN1CCN(Cc2nc3ccc(-c4nn[nH]n4)cc3c(=O)n2-c2ccccc2)CC1`, “inactive”; to `CCN1CCN(Cc2nc3c([N+](=O)[O-])cccc3c(=O)n2-c2ccccc2)CC1`, “inactive”.
Regarding `Cc1cccc(C)c1Nc1nc(=O)c2cccnc2s1`, the outcome was inactive.
On to `O=c1nc(N2CCN(Cc3ccccc3)CC2)sc2ncccc12`, for which the call was inactive.
In the case of `CCN1CCN(Cc2nc3ncccc3c(=O)n2-c2ccccc2)CC1` it was “inactive”; in that of `CCN1CCN(Cc2nc3ccc(-c4cccnc4)cc3c(=O)n2-c2ccccc2)CC1`, “inactive”.
As for `O=c1nc(Nc2ccc(CCc3ccccc3)cc2)sc2ncccc12`, the outcome was inactive.
Take `COc1ccc(Nc2nc(=O)c3cccnc3s2)cc1`: the call was inactive.
In the case of `O=C1CN(Cc2nc3ccc([N+](=O)[O-])cc3c(=O)n2-c2ccccc2F)CCN1` it was “inactive”; in that of `CCN1CCN(Cc2nc3ccc(S(=O)(=O)O)cc3c(=O)n2-c2ccccc2)CC1`, “inactive”.
As to `CN(C)c1ccc(-n2c(CN3CCNCC3)nc3ccc([N+](=O)[O-])cc3c2=O)cc1`, the call was inactive.
In the case of `CCN1CCN(CC2Nc3ccc([N+](=O)[O-])cc3C(=O)N2c2ccccc2F)CC1` (stereo not drawn), the molecule was called inactive.
As for `O=c1nc(Nc2ccc(OCc3ccccc3)cc2)sc2ncc([N+](=O)[O-])cc12`, the molecule was classed as inactive.
Consider `CCN(CC)c1nc(=O)c2cccnc2s1`, for which the outcome was inactive.
In the case of `CCN1CCN(Cc2nc3ccc([N+](=O)[O-])cc3c(=O)n2Cc2ccccc2)CC1`, the molecule was classed as inactive.
To `O=c1nc(Nc2ccccc2OCc2ccccc2)sc2ncccc12` belongs “inactive”; to `O=c1nc(NC2CCNCC2)sc2ncccc12`, “inactive”; to `COc1ccccc1-n1c(CN2CCNCC2)nc2ccc([N+](=O)[O-])cc2c1=O`, “inactive”.
To `CCN1CCN(c2nc3ccc([N+](=O)[O-])cc3c(=O)n2-c2ccccc2)CC1` belongs “inactive”; to `O=c1nc(Nc2ccc(F)cc2)sc2ncccc12`, “inactive”.
Turning to `CCN1CCN(Cc2nc3ccc(C(=O)O)cc3c(=O)n2-c2ccccc2)CC1`, the molecule was classed as inactive.
